Results on twelve molecules are retold here after PubChem BioAssay (EPA / NIEHS).

Results filed as inconclusive are left out. Some compounds were tested as several samples or in several runs, with calls that do not always agree. Activity calls are given as the source filed them. Rule for the calls, unless noted: active = hit-call score of the fitted dose curve at least 0.9, where 1 is the maximum; inconclusive = response in the unintended direction; inactive = score below 0.9.

In assay [1] the test system is zebrafish Peroxisome Proliferator-activated Receptor gamma (PPARg), gene 557037. The assay can be described thus: ATG_zfPPARg_XSP2: Attagene TRANS-FACTORIAL Multi-Species (XSP2) HepG2 Assay for zebrafish Peroxisome Proliferator-activated Receptor gamma (PPARg) (AID 2283833).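 Note: reporter mRNA from a zebrafish PPARg GAL4 chimera measured by RT-PCR and capillary electrophoresis; actives increase reporter signal over DMSO so AC50 reflects activation.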 Put shortly: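 After 24 h chemical exposure, RNA from transiently transfected HepG2 (chimeric NR-Gal4 TRANS reporters) was reverse-transcribed, PCR-amplified, 6-FAM-labelled, HpaI-cut and sized by capillary electrophoresis. Induction was scored in the positive direction relative to DMSO.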

Assay [2] deals with turtle Thyroid Hormone Receptor, alpha (TRa), gene 101949057. The assay can be described thus: ATG_trTRa_XSP2: Attagene TRANS-FACTORIAL Multi-Species (XSP1) HepG2 Assay for turtle Thyroid Hormone Receptor, alpha (TRa) (AID 2283834).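 Note: hits raise reporter mRNA over the DMSO baseline so AC50 marks activators.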 The method in brief: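 Turtle TRa-Gal4 chimera activity in transfected human HepG2 cells: reporter transcripts quantified by RT-PCR, 6-FAM labelling and capillary electrophoresis 24 h post-dosing; positive direction versus DMSO, medium containing 3 nM 6-alpha-fluorotestosterone and 1.5 nM norgestrel.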

Assay [3] is described as follows: ATG_M_61_XSP2: Attagene TRANS-FACTORIAL Multi-Species (XSP2) HepG2 Assay for M61 Transcription Factor (Internal Marker) (AID 2283835; active = hit-call score of the fitted dose curve at least 0.9, where 1 is the maximum; inactive = score below 0.9;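 note: reporter mRNA of an internal background marker read by RT-PCR and capillary electrophoresis; active means a rise in signal above the DMSO baseline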). The method in brief:
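Signal was mRNA induction detected as fluorescence after RT-PCR and capillary electrophoresis, analysed in the gain direction with DMSO as baseline. HepG2 cells transiently carrying reporter constructs received chemicals for 24 h.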

Assay [4] is described as follows: ATG_XTT_Cytotoxicity_XSP2: Cytotoxicity Assessment in the Attagene TRANS-FACTORIAL Multi-Species (XSP2) HepG2 Assay (AID 2283837). Put shortly: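 XTT-based cell number read-out in human HepG2 liver cells carrying transfected reporter units, measured 24 h after chemical dosing. Activity is signal loss versus DMSO baseline.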
The target in assay [5] is human Thyroid hormone Receptor alpha (TRa), THRA (gene 7067) (UniProt P10827). The assay can be described thus: ATG_hTRa_XSP2: Attagene TRANS-FACTORIAL Multi-Species (XSP2) HepG2 Assay for human Thyroid hormone Receptor alpha (TRa) (AID 2283838). Put shortly: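 Reporter transcripts were read by RT-PCR with fluorescent primer extension, HpaI digestion and capillary electrophoresis. These came from HepG2 cells carrying multiplexed TRa-Gal4 TRANS constructs, harvested 24 hours after dosing. The medium also held 6-alpha-fluorotestosterone (3 nM) and norgestrel (1.5 nM), and increases were fitted against DMSO.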
Sequence of human Thyroid hormone Receptor alpha (TRa), THRA (gene 7067) (P10827 whole entry, looked up, the tested form may be a part): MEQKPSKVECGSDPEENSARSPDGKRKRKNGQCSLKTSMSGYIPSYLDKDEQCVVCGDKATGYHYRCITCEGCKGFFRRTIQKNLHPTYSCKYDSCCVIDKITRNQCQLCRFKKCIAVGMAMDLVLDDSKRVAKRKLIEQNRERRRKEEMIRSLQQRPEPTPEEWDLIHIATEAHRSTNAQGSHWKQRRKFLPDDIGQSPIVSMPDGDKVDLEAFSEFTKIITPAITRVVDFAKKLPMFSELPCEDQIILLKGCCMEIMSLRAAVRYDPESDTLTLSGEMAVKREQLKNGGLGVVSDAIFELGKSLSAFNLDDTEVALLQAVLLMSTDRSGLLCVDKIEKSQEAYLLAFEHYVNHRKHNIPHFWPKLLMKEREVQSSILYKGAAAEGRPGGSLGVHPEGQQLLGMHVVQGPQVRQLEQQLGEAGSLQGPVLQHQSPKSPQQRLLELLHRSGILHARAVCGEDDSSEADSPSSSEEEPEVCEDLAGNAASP

Assay [6] has as its target frog Thyroid hormone Receptor alpha (TRa), thra-a (gene 397942) (UniProt P15204). The assay can be described thus: ATG_frTRa_XSP2: Attagene TRANS-FACTORIAL Multi-Species (XSP2) HepG2 Assay for frog Thyroid hormone Receptor alpha (TRa) (AID 2283839).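 For AC50: AC50 reflects induction of frog TRa-driven reporter mRNA above DMSO baseline.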 The method in brief: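 Reporter transcripts were measured by RT-PCR with capillary electrophoresis after 24 h dosing of HepG2 carrying transiently transfected multi-reporter units, including a chimeric frog TRa-GAL4 construct. Activity was taken as increase over DMSO vehicle.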

Assay [7] concerns the target human Thyroid hormone Receptor beta (TRb), THRB (gene 7068) (UniProt P10828). The assay can be described thus: ATG_hTRb_XSP2: Attagene TRANS-FACTORIAL Multi-Species (XSP2) HepG2 Assay for human Thyroid hormone Receptor beta (TRb) (AID 2283840).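 Note: actives raise reporter mRNA so potency reflects agonist-like gain of signal.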 The method in brief: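 Activity of exogenous human TRb–Gal4 fusion measured by reporter mRNA from RT-PCR and capillary electrophoresis, 24 h after dosing transfected HepG2. 6-alpha-fluorotestosterone (3 nM) and norgestrel (1.5 nM) present. Gain-of-signal fit relative to DMSO.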

In assay [8] the test system is Sodium/Iodide Symporter (NIS), SLC5A5 (gene 6528). Briefly: CPHEA_Stoker_NIS_Inhibition_RAIU: CPHEA's Radioactive Iodide Uptake (RAIU) Assay for Sodium/Iodide Symporter (NIS) Inhibition, Stoker and Laws Labs (AID 2283841). The method in brief:
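Iodide uptake through human NIS is measured in an engineered HEK293T line. Cells take up 125I (329pM final) for 2 hours at room temperature alongside chemicals at 0.001–100uM. Retained radioactivity is counted, and the signal is expressed against DMSO controls.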

Assay [9] in a line: CPHEA_Stoker_NIS_Cytotoxicity: Cytotoxicity Assessment for CPHEA's Radioactive Iodide Uptake (RAIU) Assay for Sodium/Iodide Symporter (NIS) Inhibition, Stoker and Laws Labs (AID 2283897).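 For AC50: active means loss of ATP signal versus DMSO meaning cytotoxicity.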 The method in brief: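 ATP luminescence (Cell Titer Glo) measured viability, with loss of signal normalized to DMSO controls. Cells: hNIS-HEK293T-EPA, seeded 40 hours prior. Dosing: 0.001–100uM, 2 hours, room temperature, uptake buffer pH 7.4.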

Assay [10] in a line: CEETOX_H295R_11DCORT_noMTC: CeeTox H295R High-throughput Steroidogenesis Assay for 11-Deoxycortisol (11DCORT), maximum tolerated concentration (MTC) filtered results only (AID 2283911; active = hit-call score of the fitted dose curve at least 0.9, where 1 is the maximum; inactive = score below 0.9). Particulars: actives raise or lower the signal. Put shortly: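 Values carry no filtering for maximum tolerated concentration: medium from forskolin-primed (10 uM, 48 h) H295R cells after 48 h chemical exposure (0.1% DMSO) was MTBE-extracted, and 11-deoxycortisol quantified by reverse-phase HPLC-MS/MS. Fitting was bidirectional against DMSO.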

A short description of assay [11]: CEETOX_H295R_OHPREG_noMTC: CeeTox H295R High-throughput Steroidogenesis Assay for OH-Pregnenolone (OHPREG), maximum tolerated concentration (MTC) filtered results only (AID 2283912; active = hit-call score of the fitted dose curve at least 0.9, where 1 is the maximum; inactive = score below 0.9). Particulars: actives raise or lower the signal. Put shortly: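 Readout is HPLC-MS/MS quantification of 17alpha-hydroxypregnenolone released by forskolin-stimulated H295R cells over 48 h of chemical exposure, DMSO as baseline.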

The nature of assay [12]: CEETOX_H295R_OHPROG_noMTC: CeeTox H295R High-throughput Steroidogenesis Assay for OH-Progesterone (OHPROG), maximum tolerated concentration (MTC) filtered results only (AID 2283914; active = hit-call score of the fitted dose curve at least 0.9, where 1 is the maximum; inactive = score below 0.9). Particulars: actives raise or lower the signal. Put shortly:
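Analysis uses all tested concentrations, without maximum-tolerated-concentration screening by MTT. H295R cells, forskolin-primed (10 uM, 48 h), receive chemical for 48 h; hormone in medium measured by HPLC-MS/MS, with bidirectional curve fitting against DMSO.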

Assay [13] in a line: CEETOX_H295R_CORTISOL_noMTC: CeeTox H295R High-throughput Steroidogenesis Assay for Cortisol, maximum tolerated concentration (MTC) filtered results only (AID 2283916; active = hit-call score of the fitted dose curve at least 0.9, where 1 is the maximum; inactive = score below 0.9). The conditions noted are these: actives raise or lower the signal. Put shortly: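 H295R adrenal cells were pre-stimulated 48 h with 10 uM forskolin, then exposed 48 h to test chemical in 0.1% DMSO. Medium cortisol was measured by MTBE extraction and HPLC-MS/MS; bidirectional fit versus DMSO, concentrations not MTC-filtered.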

The nature of assay [14]: CEETOX_H295R_CORTIC_noMTC: CeeTox H295R High-throughput Steroidogenesis Assay for Corticosterone (CORTIC), maximum tolerated concentration (MTC) filtered results only (AID 2283917; active = hit-call score of the fitted dose curve at least 0.9, where 1 is the maximum; inactive = score below 0.9). Particulars: actives raise or lower the signal. The method in brief: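 Forskolin-stimulated (10 uM, 48 h) H295R cells are dosed 48 h with chemical in DMSO (0.1% final); corticosterone change is quantified by HPLC-MS/MS and fitted bidirectionally against DMSO, unfiltered for MTT-derived MTC.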

Assay [15] in a line: CEETOX_H295R_DOC_noMTC: CeeTox H295R High-throughput Steroidogenesis Assay for DOC, maximum tolerated concentration (MTC) filtered results only (AID 2283918; active = hit-call score of the fitted dose curve at least 0.9, where 1 is the maximum; inactive = score below 0.9). Particulars: actives raise or lower the signal. The method in brief:
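H295R cells prestimulated 48 h with 10 uM forskolin, then exposed 48 h to test chemical (0.1% DMSO final). Medium 11-deoxycorticosterone extracted with MTBE, quantified by HPLC-MS/MS; bidirectional fit versus DMSO, concentrations not MTC-filtered.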

A short description of assay [16]: CEETOX_H295R_PROG_noMTC: CeeTox H295R High-throughput Steroidogenesis Assay for Progesterone (PROG), maximum tolerated concentration (MTC) filtered results only (AID 2283920; active = hit-call score of the fitted dose curve at least 0.9, where 1 is the maximum; inactive = score below 0.9). The conditions noted are these: actives raise or lower the signal. The method in brief:
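Progesterone synthesis in the human adrenal line H295R is measured by HPLC-MS/MS after 48 h chemical exposure following 48 h forskolin (10 uM) stimulation. Activity in either direction is fitted relative to DMSO.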

The next assay addresses PGR (gene 5241) (UniProt P06401). Briefly: TOX21_PR_BLA_Followup_Antagonist_ratio: Tox21 HEK293 Progesterone Receptor (PR) Antagonism Beta-lactamase Follow-Up Assay, Ratio (AID 2283934).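 Note: PR-UAS-bla HEK293T cells stimulated with 1 nM R5020 agonist for 16 hr.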 Put shortly: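 Readout is the blue/green (ch2/ch1) substrate cleavage ratio after 2 hours at room temperature, following 16 hr co-treatment of PR-bla HEK293T cells with compound and 1nM promegestone. Multiplexed CellTiter-Glo viability flags cytotoxicity; DMSO baseline.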

Assay [17] is described as follows: TOX21_PR_BLA_Followup_Agonist_viability: Viability Assessment in the Tox21 HEK293 Progesterone Receptor (PR) Agonism Beta-lactamase Follow-Up Assay (AID 2283935).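 Note: signal loss means lower viability so actives are cytotoxic.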 The method in brief:
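Run multiplexed with the beta-lactamase FRET read, this endpoint measures ATP by CellTiter-Glo luminescence (30 min, room temperature). PR-UAS-bla HEK293T cells received compound 6 hr after plating and were then incubated 16 hr at 37C in 2% stripped serum.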

Sequence of frog Thyroid hormone Receptor alpha (TRa), thra-a (gene 397942) (P15204 whole entry, looked up, the tested form may be a part): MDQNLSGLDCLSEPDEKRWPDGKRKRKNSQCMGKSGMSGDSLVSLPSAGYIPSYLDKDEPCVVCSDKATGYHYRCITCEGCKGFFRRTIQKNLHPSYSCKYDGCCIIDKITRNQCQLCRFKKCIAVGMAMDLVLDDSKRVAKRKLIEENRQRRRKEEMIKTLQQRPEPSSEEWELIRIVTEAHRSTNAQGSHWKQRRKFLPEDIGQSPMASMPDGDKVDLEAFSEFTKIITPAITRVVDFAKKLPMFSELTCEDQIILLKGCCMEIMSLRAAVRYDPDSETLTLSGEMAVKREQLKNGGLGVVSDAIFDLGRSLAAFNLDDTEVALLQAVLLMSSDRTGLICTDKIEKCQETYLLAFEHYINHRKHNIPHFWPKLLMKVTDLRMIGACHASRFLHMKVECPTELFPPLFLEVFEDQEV
Sequence of human Thyroid hormone Receptor beta (TRb), THRB (gene 7068) (P10828 whole entry, looked up, the tested form may be a part): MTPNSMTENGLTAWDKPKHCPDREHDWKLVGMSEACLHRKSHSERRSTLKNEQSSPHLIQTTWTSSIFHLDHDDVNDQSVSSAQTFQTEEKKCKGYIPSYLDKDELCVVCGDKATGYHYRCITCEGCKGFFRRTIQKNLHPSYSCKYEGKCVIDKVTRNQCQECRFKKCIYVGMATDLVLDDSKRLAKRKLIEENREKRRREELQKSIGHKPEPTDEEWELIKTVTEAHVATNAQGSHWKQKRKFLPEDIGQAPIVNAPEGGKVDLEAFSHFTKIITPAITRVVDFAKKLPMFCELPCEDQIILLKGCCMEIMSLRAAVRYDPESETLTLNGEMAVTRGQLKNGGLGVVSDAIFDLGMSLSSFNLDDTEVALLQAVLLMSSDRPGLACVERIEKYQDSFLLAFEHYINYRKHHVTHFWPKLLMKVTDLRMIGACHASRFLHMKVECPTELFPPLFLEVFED
Sequence of PGR (gene 5241) (P06401 whole entry, looked up): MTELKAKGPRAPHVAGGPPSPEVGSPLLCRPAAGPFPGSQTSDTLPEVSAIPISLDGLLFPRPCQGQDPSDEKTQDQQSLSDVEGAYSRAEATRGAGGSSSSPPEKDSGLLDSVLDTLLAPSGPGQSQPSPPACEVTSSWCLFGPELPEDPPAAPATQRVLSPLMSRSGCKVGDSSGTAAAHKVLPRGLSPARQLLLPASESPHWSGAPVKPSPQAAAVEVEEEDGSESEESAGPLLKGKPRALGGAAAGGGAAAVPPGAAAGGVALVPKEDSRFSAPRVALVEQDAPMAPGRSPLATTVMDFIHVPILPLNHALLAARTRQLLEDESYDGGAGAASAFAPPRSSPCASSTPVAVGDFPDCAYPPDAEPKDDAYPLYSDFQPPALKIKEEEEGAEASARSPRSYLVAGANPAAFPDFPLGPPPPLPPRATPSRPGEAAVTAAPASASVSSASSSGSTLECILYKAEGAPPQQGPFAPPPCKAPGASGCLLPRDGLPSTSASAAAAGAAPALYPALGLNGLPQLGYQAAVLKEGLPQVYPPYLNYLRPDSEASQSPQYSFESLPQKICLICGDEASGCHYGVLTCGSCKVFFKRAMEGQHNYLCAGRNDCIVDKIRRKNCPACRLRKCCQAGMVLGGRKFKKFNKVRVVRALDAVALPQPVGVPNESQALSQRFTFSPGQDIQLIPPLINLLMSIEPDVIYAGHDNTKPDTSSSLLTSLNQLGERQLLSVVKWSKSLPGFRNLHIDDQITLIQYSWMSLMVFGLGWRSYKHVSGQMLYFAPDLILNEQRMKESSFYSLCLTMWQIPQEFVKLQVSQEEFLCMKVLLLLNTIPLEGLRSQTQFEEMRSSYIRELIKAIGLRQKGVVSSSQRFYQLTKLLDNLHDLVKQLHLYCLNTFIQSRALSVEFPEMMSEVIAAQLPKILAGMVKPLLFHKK

For orientation: AC50 means the concentration at which the activity in the assay is half-maximal. For the molecule `CC(C)(C)C(O)/C(=C\c1ccc(Cl)cc1Cl)n1cncn1` (centres undefined), the result in [1], in assay [2], in assay [3], in [5], in assay [6] and in assay [7] was inactive. In addition, the half-maximal activity concentration (AC50) is 100 µM (active) in assay [4], 35.9 µM (active) in assay [8] and 50 µM (active) in [9].

As to `CC(C)OC(=O)Nc1cccc(Cl)c1`, the result in assay [8] and in assay [9] was inactive.

Consider `N#Cc1c(Cl)c(Cl)c(Cl)c(C#N)c1Cl`, for which the outcome in [8] and in assay [9] was inactive.

For the molecule `CCS(=O)(=O)c1cccnc1S(=O)(=O)NC(=O)Nc1nc(OC)cc(OC)n1`, the molecule was called inactive in assay [10], in [11], in assay [12], in assay [13] and in [14]. For the same molecule, the AC50 in assay [15] is 7.07 µM (active); in [16] it was 16.7 µM (active).

For the molecule `ClC1C(Cl)C(Cl)C(Cl)C(Cl)C1Cl` (centres undefined), the result (in assay [8]; in [9]; with PGR (gene 5241); in [17]) was inactive.

Regarding `O=S(=O)(O)C(F)(F)C(F)(F)C(F)(F)C(F)(F)C(F)(F)C(F)(F)C(F)(F)C(F)(F)F`, the molecule was called inactive in assay [1], in [3], in [8] and in assay [9].

As for `CC1(C)C(C=C(Cl)Cl)C1C(=O)OC(C#N)c1ccc(F)c(Oc2ccccc2)c1` (centres undefined), the AC50 is 19.8 µM (active) in assay [1] and 37.1 µM (active) in assay [6]. Further, the molecule was classed as inactive in assay [2], in assay [7] and in assay [9].

For the molecule `CCc1ccc(C(=O)NN(C(=O)c2cc(C)cc(C)c2)C(C)(C)C)cc1`, the result in [8] and in assay [9] was inactive.

Consider `COc1nn(CSP(=S)(OC)OC)c(=O)s1`, for which the result in [8] and in assay [9] was inactive.

In the case of `Oc1cc(Cl)ccc1Oc1ccc(Cl)cc1Cl`, the result in assay [1], in assay [3] and in assay [5] was inactive. Further, the figures for the AC50 in [2], in [6] and in assay [7] were 4.84 µM (active), 2.46 µM (active) and 4.77 µM (active), respectively.

Consider `CCC(C)Nc1c([N+](=O)[O-])cc(C(C)(C)C)cc1[N+](=O)[O-]` (centres undefined), for which the result in [8] and in [9] was inactive.

In the case of `CCCN(CCC)c1c([N+](=O)[O-])cc(C(F)(F)F)cc1[N+](=O)[O-]`, the result in [3], in assay [6], in [8] and in assay [9] was inactive.
